Experimental data reported in PubChem BioAssay (NCATS).
Records with an inconclusive call do not appear. The source made the active and inactive calls. Calls follow the shape of the dose curve; as a rule, active = well fitted inhibition curve with a large enough effect; inconclusive = small, poorly fitted or top-dose-only effect; inactive = flat fitted curve, though single readings scatter.

System: 3D7
Assay: qHTS profiling for inhibitors of Plasmodium falciparum proliferation (AID 504749); also: nearly all actives have a fitted effect of over 60% in size;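 as to activity, negative = inhibition: 0% = DMSO vehicle and full inhibition = artemisinin control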
Details: P. falciparum in erythrocytes, SYBR Green DNA, 72 h; series mostly up to 28.7 µM; activity, negative = inhibition: at the top concentration
In short: (§1)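 P. falciparum-infected erythrocytes (0.3% parasitemia, 2.5% hematocrit) incubated with compound 72 h at 37 C, 5% CO2. Parasite DNA detected by SYBR Green after lysis, overnight at room temperature; normalised to 0.29 uM artemisinin and DMSO.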
Potency is read from the fitted curve at half-maximal effect.

SMILES | activity, negative = inhibition | Potency
CCOc1ccc2ccccc2c1C(=O)N[C@@H]1C(=O)N2[C@@H]1SC(C)(C)[C@@H]2C(=O)O | -10% [at 12.8 µM] (inactive) | 
Cc1cc(CC(=O)O)n(C)c1C(=O)c1ccc(Cl)cc1 |  | inactive
O=C(O)c1ccccn1 | 2.93% (inactive) | 
CCCCC(CC)COC(=O)c1ccccc1O (stereo not given) | 3.58% (inactive) | 
COc1cc(C)c(Cc2cnc(N)nc2N)cc1OC |  | 11.2 µM (active)
CCC(=O)c1ccc(O)cc1 | 0.223% (inactive) | 
NCCNCCNCCN | 4.04% (inactive) | 
C[C@](N)(Cc1ccc(O)cc1)C(=O)O | 5.22% (inactive) | 
O=C1NC(=O)[C@@]2(CCOc3ccc(F)cc32)N1 | -2.91% (inactive) | 
CC(C)(C)C(=O)NCCCC(=O)O | 0.684% (inactive) | 
NCCNCCNCCNCCN | 1.86% (inactive) | 
Nc1ccc(S(=O)(=O)NC(=O)c2ccccc2)cc1 | 2.46% [at 12.8 µM] (inactive) | 
CCCCN(CCCC)CCCOC(=O)c1ccc(N)cc1 | -2.62% [at 12.8 µM] (inactive) | 
[O-][n+]1cccc(CO)c1 | -3.73% (inactive) | 
O=C1c2c(O)cccc2Cc2cccc(O)c21 | 1.42% (inactive) | 
CCC(=O)Nc1ccc(O)cc1 | 4.2% (inactive) | 
Cc1cc(O)cc2c1O[C@](C)(CCC[C@H](C)CCC[C@H](C)CCCC(C)C)CC2 | -2.02% (inactive) | 
Cc1ncc(COP(=O)(O)O)c(C=O)c1O | -0.916% (inactive) | 

SMILES | activity, negative = inhibition | Potency
CC1(C)[C@@H]2CC[C@@]1(C)C(=O)C2 | 0.622% (inactive) | 
O=C(O)COc1nn(Cc2ccccc2)c2ccccc12 | 1.84% (inactive) | 
O=S(=O)(O)NC1CCCCC1 | -4.16% (inactive) | 
COc1ccc(S(=O)(=O)Nc2nnc(CC(C)C)s2)cc1 |  | inactive
O=C1OC(OC(=O)c2cccnc2Nc2cccc(C(F)(F)F)c2)c2ccccc21 (stereo not given) | -9.72% (inactive) | 
CC1(C)CO[C@@H](CC(=O)O)CN1 | 0.89% (inactive) | 
O=Cc1ccccc1C=O | 2.29% (inactive) | 
CC(=O)c1ccc2c(c1)N(CCCN(C)C)c1ccccc1S2 | -4.11% [at 12.8 µM] (inactive) | 
O=C(O)[C@@H]1CSCN1 | 0.646% (inactive) | 
CC(=O)Nc1ccc(/C=N/NC(N)=S)cc1 |  | inactive
C#CCN(C)Cc1ccccc1 | 2.46% [at 12.8 µM] (inactive) | 
Cc1cccc(Nc2cc(Cl)nc(SCC(=O)O)n2)c1C | -3.64% (inactive) | 
NCC(=O)CCC(=O)O | 3.66% (inactive) | 
O=c1cc[nH]c(=S)[nH]1 | 8.69% (inactive) | 
O=C(O)c1ccccc1-c1ccc(C(F)(F)F)cc1 | -1.77% (inactive) | 
CC(=O)CCC(=O)O | 5.03% (inactive) | 
OCC(O)CN1CCN(c2ccccc2)CC1 (stereo not given) | -2.39% (inactive) | 

System: 7G8
Assay: as above
Details: P. falciparum in erythrocytes, SYBR Green DNA, 72 h; series mostly up to 28.7 µM; activity, negative = inhibition: at the top concentration
In short: as §1

SMILES | activity, negative = inhibition | Potency
CCOc1ccc2ccccc2c1C(=O)N[C@@H]1C(=O)N2[C@@H]1SC(C)(C)[C@@H]2C(=O)O | 11.4% [at 12.8 µM] (inactive) | 
Cc1cc(CC(=O)O)n(C)c1C(=O)c1ccc(Cl)cc1 |  | inactive
O=C(O)c1ccccn1 | 14.2% (inactive) | 
CCCCC(CC)COC(=O)c1ccccc1O (stereo not given) | -11.6% (inactive) | 
COc1cc(C)c(Cc2cnc(N)nc2N)cc1OC | -7.32% (inactive) | 
CCC(=O)c1ccc(O)cc1 | -22.5% (inactive) | 
NCCNCCNCCN | -1.3% (inactive) | 
C[C@](N)(Cc1ccc(O)cc1)C(=O)O | 13% (inactive) | 
O=C1NC(=O)[C@@]2(CCOc3ccc(F)cc32)N1 | -3.16% (inactive) | 
CC(C)(C)C(=O)NCCCC(=O)O | -23.9% (inactive) | 
NCCNCCNCCNCCN | -2.06% (inactive) | 
Nc1ccc(S(=O)(=O)NC(=O)c2ccccc2)cc1 | -1.09% [at 12.8 µM] (inactive) | 
CCCCN(CCCC)CCCOC(=O)c1ccc(N)cc1 | -12.9% [at 12.8 µM] (inactive) | 
[O-][n+]1cccc(CO)c1 | -11.8% (inactive) | 
O=C1c2c(O)cccc2Cc2cccc(O)c21 | -15.5% (inactive) | 
CCC(=O)Nc1ccc(O)cc1 | 0.277% (inactive) | 
Cc1cc(O)cc2c1O[C@](C)(CCC[C@H](C)CCC[C@H](C)CCCC(C)C)CC2 | -1.73% (inactive) | 
Cc1ncc(COP(=O)(O)O)c(C=O)c1O | -10.5% (inactive) | 

SMILES | activity, negative = inhibition | Potency
CC1(C)[C@@H]2CC[C@@]1(C)C(=O)C2 | 9.52% (inactive) | 
O=C(O)COc1nn(Cc2ccccc2)c2ccccc12 | -1.94% (inactive) | 
O=S(=O)(O)NC1CCCCC1 | -13.9% (inactive) | 
COc1ccc(S(=O)(=O)Nc2nnc(CC(C)C)s2)cc1 |  | inactive
O=C1OC(OC(=O)c2cccnc2Nc2cccc(C(F)(F)F)c2)c2ccccc21 (stereo not given) | -7.32% (inactive) | 
CC1(C)CO[C@@H](CC(=O)O)CN1 | 0.189% (inactive) | 
O=Cc1ccccc1C=O | 13.1% (inactive) | 
CC(=O)c1ccc2c(c1)N(CCCN(C)C)c1ccccc1S2 | -26% [at 12.8 µM] (inactive) | 
O=C(O)[C@@H]1CSCN1 | -4.68% (inactive) | 
CC(=O)Nc1ccc(/C=N/NC(N)=S)cc1 |  | inactive
C#CCN(C)Cc1ccccc1 | 6.49% [at 12.8 µM] (inactive) | 
Cc1cccc(Nc2cc(Cl)nc(SCC(=O)O)n2)c1C | -10.6% (inactive) | 
NCC(=O)CCC(=O)O | -6.34% (inactive) | 
O=c1cc[nH]c(=S)[nH]1 | -0.369% (inactive) | 
O=C(O)c1ccccc1-c1ccc(C(F)(F)F)cc1 | -4.89% (inactive) | 
CC(=O)CCC(=O)O | -8.01% (inactive) | 
OCC(O)CN1CCN(c2ccccc2)CC1 (stereo not given) | -4.13% (inactive) | 

System: AA1029
Assay: as above
Details: P. falciparum in erythrocytes, SYBR Green DNA, 72 h; series mostly up to 28.7 µM; activity, negative = inhibition: at the top concentration
In short: as §1

SMILES | activity, negative = inhibition | Potency
CCOc1ccc2ccccc2c1C(=O)N[C@@H]1C(=O)N2[C@@H]1SC(C)(C)[C@@H]2C(=O)O | -1.16% [at 12.8 µM] (inactive) | 
Cc1cc(CC(=O)O)n(C)c1C(=O)c1ccc(Cl)cc1 |  | inactive
O=C(O)c1ccccn1 | 8.05% (inactive) | 
CCCCC(CC)COC(=O)c1ccccc1O (stereo not given) | 12% (inactive) | 
COc1cc(C)c(Cc2cnc(N)nc2N)cc1OC | -11.9% (inactive) | 
CCC(=O)c1ccc(O)cc1 | -3.65% (inactive) | 
NCCNCCNCCN | 6.84% (inactive) | 
C[C@](N)(Cc1ccc(O)cc1)C(=O)O | 3.34% (inactive) | 
O=C1NC(=O)[C@@]2(CCOc3ccc(F)cc32)N1 | 0.732% (inactive) | 
CC(C)(C)C(=O)NCCCC(=O)O | 5.44% (inactive) | 
NCCNCCNCCNCCN | 5.01% (inactive) | 
Nc1ccc(S(=O)(=O)NC(=O)c2ccccc2)cc1 | -6.63% [at 12.8 µM] (inactive) | 
CCCCN(CCCC)CCCOC(=O)c1ccc(N)cc1 | -11.3% [at 12.8 µM] (inactive) | 
[O-][n+]1cccc(CO)c1 | 0.867% (inactive) | 
O=C1c2c(O)cccc2Cc2cccc(O)c21 | 0.782% (inactive) | 
CCC(=O)Nc1ccc(O)cc1 | 7.83% (inactive) | 
Cc1cc(O)cc2c1O[C@](C)(CCC[C@H](C)CCC[C@H](C)CCCC(C)C)CC2 | 2.84% (inactive) | 
Cc1ncc(COP(=O)(O)O)c(C=O)c1O | -2.22% (inactive) | 

SMILES | activity, negative = inhibition | Potency
CC1(C)[C@@H]2CC[C@@]1(C)C(=O)C2 | 4.81% (inactive) | 
O=C(O)COc1nn(Cc2ccccc2)c2ccccc12 | -4.51% (inactive) | 
O=S(=O)(O)NC1CCCCC1 | -17.1% (inactive) | 
COc1ccc(S(=O)(=O)Nc2nnc(CC(C)C)s2)cc1 |  | inactive
O=C1OC(OC(=O)c2cccnc2Nc2cccc(C(F)(F)F)c2)c2ccccc21 (stereo not given) | 6.26% (inactive) | 
CC1(C)CO[C@@H](CC(=O)O)CN1 | 4.72% (inactive) | 
O=Cc1ccccc1C=O | 7.6% (inactive) | 
CC(=O)c1ccc2c(c1)N(CCCN(C)C)c1ccccc1S2 | -28.8% [at 12.8 µM] (inactive) | 
O=C(O)[C@@H]1CSCN1 | -5.59% (inactive) | 
CC(=O)Nc1ccc(/C=N/NC(N)=S)cc1 |  | inactive
C#CCN(C)Cc1ccccc1 | 6.1% [at 12.8 µM] (inactive) | 
Cc1cccc(Nc2cc(Cl)nc(SCC(=O)O)n2)c1C | 6.28% (inactive) | 
NCC(=O)CCC(=O)O | 8.23% (inactive) | 
O=c1cc[nH]c(=S)[nH]1 | -3.67% (inactive) | 
O=C(O)c1ccccc1-c1ccc(C(F)(F)F)cc1 | 1.41% (inactive) | 
CC(=O)CCC(=O)O | 7.17% (inactive) | 
OCC(O)CN1CCN(c2ccccc2)CC1 (stereo not given) | 4.66% (inactive) | 
